Test results as given in paper PMC5540273 (PLoS ONE, 2017).

Legend:
Details in all cases: concentration: 1 μM,replicates: in singlicate; n = 1
PLK2 = tested on: PLK2
PLK3 = tested on: PLK3
PLK4 = tested on: PLK4
PRKCD = tested on: PRKCD
PRKCE = tested on: PRKCE
PRKCH = tested on: PRKCH
PRKCI = tested on: PRKCI
PRKCQ = tested on: PRKCQ
PRKD1 = tested on: PRKD1
PRKD2 = tested on: PRKD2
PRKD3 = tested on: PRKD3
PRKG1 = tested on: PRKG1
PRKG2 = tested on: PRKG2
PRKR = tested on: T1, PRKR
T1 construct: gene EIF2AK2

PRKX = tested on: PRKX
PRP4 = tested on: PRP4
PYK2 = tested on: T2, PYK2
T2 construct: gene PTK2B

QSK = tested on: QSK
RAF1 = tested on: RAF1
RET = tested on: RET
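Also: KINOMEscan kinase panel screen.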

## Cc1ccc2c(-c3ccnc(Nc4ccc(C(F)(F)F)cc4)n3)cnn2n1 [GW819776]
PLK2
  %Inh: 15%
PLK3
  %Inh: 33%
PLK4
  %Inh: 9%
PRKCD
  %Inh: 5%
PRKCE
  %Inh: 0%
PRKCH
  %Inh: 0%
PRKCI
  %Inh: 22%
PRKCQ
  %Inh: 0%
PRKD1
  %Inh: 0%
PRKD2
  %Inh: 0%
PRKD3
  %Inh: 0%
PRKG1
  %Inh: 8%
PRKG2
  %Inh: 0%
PRKR
  %Inh: 0%
PRKX
  %Inh: 0%
PRP4
  %Inh: 0%
PYK2
  %Inh: 16%
QSK
  %Inh: 14%
RAF1
  %Inh: 15%
RET
  %Inh: 0%

## C[C@@H](Oc1cc(-n2cnc3cc(-c4ccncc4)ccc32)sc1C(N)=O)c1ccccc1Cl [GSK479719]
PLK2
  %Inh: 99.5%
PLK4
  %Inh: 29%
PRKCD
  %Inh: 0%
PRKCE
  %Inh: 18%
PRKCH
  %Inh: 12%
PRKCI
  %Inh: 0%
PRKCQ
  %Inh: 2%
PRKD1
  %Inh: 0%
PRKD2
  %Inh: 0%
PRKD3
  %Inh: 16%
PRKG1
  %Inh: 3%
PRKG2
  %Inh: 2%
PRKR
  %Inh: 0%
PRKX
  %Inh: 2%
PRP4
  %Inh: 14%
PYK2
  %Inh: 13%
QSK
  %Inh: 9%
RAF1
  %Inh: 13%
RET
  %Inh: 36%

## Cc1nnc(-c2ccc3occ(-c4ccc(S(C)=O)cc4)c3n2)o1 (stereo not shown)
PLK2
  %Inh: 0%
PLK3
  %Inh: 0%
PLK4
  %Inh: 0%
PRKCD
  %Inh: 0%
PRKCE
  %Inh: 0%
PRKCH
  %Inh: 4%
PRKCI
  %Inh: 0%
PRKCQ
  %Inh: 0%
PRKD1
  %Inh: 22%
PRKD2
  %Inh: 0%
PRKD3
  %Inh: 0%
PRKG1
  %Inh: 0%
PRKG2
  %Inh: 0%
PRKR
  %Inh: 56%
PRKX
  %Inh: 0%
PRP4
  %Inh: 16%
PYK2
  %Inh: 2%
QSK
  %Inh: 0%
RAF1
  %Inh: 14%
RET
  %Inh: 0%

## O=c1[nH]cc(-c2ccc(O)cc2)c2sc(-c3ccncc3)cc12 [GSK1033723]
PLK2
  %Inh: 0%
PLK3
  %Inh: 0%
PLK4
  %Inh: 0%
PRKCD
  %Inh: 0%
PRKCE
  %Inh: 21%
PRKCH
  %Inh: 0%
PRKCI
  %Inh: 33%
PRKCQ
  %Inh: 19%
PRKD1
  %Inh: 0%
PRKD2
  %Inh: 0%
PRKD3
  %Inh: 1%
PRKG1
  %Inh: 16%
PRKG2
  %Inh: 14%
PRKR
  %Inh: 0%
PRKX
  %Inh: 10%
PRP4
  %Inh: 22%
QSK
  %Inh: 1%
RAF1
  %Inh: 7%
RET
  %Inh: 29%

## CCCC(=O)Nc1n[nH]c2ncccc12 [SB-601436]
PLK2
  %Inh: 7%
PLK3
  %Inh: 7%
PLK4
  %Inh: 0%
PRKCD
  %Inh: 0%
PRKCE
  %Inh: 19%
PRKCH
  %Inh: 0%
PRKCI
  %Inh: 0%
PRKCQ
  %Inh: 0%
PRKD1
  %Inh: 0%
PRKD2
  %Inh: 0%
PRKD3
  %Inh: 0%
PRKG1
  %Inh: 5%
PRKG2
  %Inh: 0%
PRKR
  %Inh: 0%
PRKX
  %Inh: 0%
PRP4
  %Inh: 8%
PYK2
  %Inh: 7%
QSK
  %Inh: 0%
RAF1
  %Inh: 0%
RET
  %Inh: 0%

## Cn1cc(-c2cccc3c(N)c(C(N)=O)nnc23)cn1
PLK2
  %Inh: 13%
PLK3
  %Inh: 17%
PLK4
  %Inh: 26%
PRKCD
  %Inh: 24%
PRKCE
  %Inh: 10%
PRKCH
  %Inh: 36%
PRKCI
  %Inh: 24%
PRKCQ
  %Inh: 53%
PRKD1
  %Inh: 0%
PRKD2
  %Inh: 15%
PRKD3
  %Inh: 21%
PRKG1
  %Inh: 39%
PRKG2
  %Inh: 11%
PRKR
  %Inh: 0%
PRKX
  %Inh: 3%
PRP4
  %Inh: 1%
PYK2
  %Inh: 9%
QSK
  %Inh: 3%
RAF1
  %Inh: 0%
RET
  %Inh: 12%

## O=C(Nc1ccc(Oc2ccc3nc(NC(=O)C4CC4)cn3n2)c(F)c1)c1cccn(-c2ccccc2)c1=O
PLK2
  %Inh: 0%
PLK3
  %Inh: 0%
PLK4
  %Inh: 0%
PRKCD
  %Inh: 0%
PRKCE
  %Inh: 0%
PRKCH
  %Inh: 0%
PRKCI
  %Inh: 28%
PRKCQ
  %Inh: 0%
PRKD1
  %Inh: 0%
PRKD2
  %Inh: 9%
PRKD3
  %Inh: 0%
PRKG1
  %Inh: 30%
PRKG2
  %Inh: 1%
PRKR
  %Inh: 0%
PRKX
  %Inh: 0%
PRP4
  %Inh: 0%
PYK2
  %Inh: 19%
QSK
  %Inh: 0%
RAF1
  %Inh: 87%
RET
  %Inh: 99.9%

## CCNCC(Cc1ccccc1)NC(=O)c1cc(Br)c(-c2ccnc3[nH]ccc23)s1.Cl.Cl (stereo not shown) [GSK1383280]
PLK2
  %Inh: 30%
PLK3
  %Inh: 47%
PLK4
  %Inh: 92.3%
PRKCD
  %Inh: 91.7%
PRKCE
  %Inh: 94.5%
PRKCH
  %Inh: 93.1%
PRKCI
  %Inh: 26%
PRKCQ
  %Inh: 74%
PRKD1
  %Inh: 77%
PRKD2
  %Inh: 73%
PRKD3
  %Inh: 73%
PRKG1
  %Inh: 99%
PRKG2
  %Inh: 99%
PRKR
  %Inh: 22%
PRKX
  %Inh: 95.6%
PRP4
  %Inh: 6%
PYK2
  %Inh: 25%
QSK
  %Inh: 0%
RAF1
  %Inh: 2%
RET
  %Inh: 75%

## Cc1ccc(Nc2ccnc(Nc3ccc4c(c3)CS(=O)(=O)C4)n2)cc1O.Cl [GW579362]
PLK2
  %Inh: 0%
PLK3
  %Inh: 4%
PLK4
  %Inh: 99.7%
PRKCD
  %Inh: 0%
PRKCE
  %Inh: 19%
PRKCH
  %Inh: 0%
PRKCI
  %Inh: 32%
PRKCQ
  %Inh: 46%
PRKD1
  %Inh: 29%
PRKD2
  %Inh: 55%
PRKD3
  %Inh: 87%
PRKG1
  %Inh: 0%
PRKG2
  %Inh: 0%
PRKR
  %Inh: 47%
PRKX
  %Inh: 0%
PRP4
  %Inh: 84%
PYK2
  %Inh: 83%
QSK
  %Inh: 9%
RAF1
  %Inh: 42%
RET
  %Inh: 100%

## CCN1CCN(CCCC(=O)Nc2n[nH]c3nc(-c4ccc(O)cc4)c(Br)cc23)CC1 [SB-731579]
PLK2
  %Inh: 0%
PLK3
  %Inh: 0%
PLK4
  %Inh: 0%
PRKCD
  %Inh: 64%
PRKCE
  %Inh: 70%
PRKCH
  %Inh: 19%
PRKCI
  %Inh: 2%
PRKCQ
  %Inh: 0%
PRKD1
  %Inh: 1%
PRKD2
  %Inh: 0%
PRKD3
  %Inh: 0%
PRKG1
  %Inh: 3%
PRKG2
  %Inh: 6%
PRKR
  %Inh: 0%
PRKX
  %Inh: 0%
PRP4
  %Inh: 0%
PYK2
  %Inh: 0%
QSK
  %Inh: 50%
RAF1
  %Inh: 17%
RET
  %Inh: 23%

## Cc1ccc(C(=O)Nc2ccc(Oc3ccc4nc(NC(=O)C5CC5)cn4c3)c(F)c2)c(=O)n1-c1ccccc1
PLK2
  %Inh: 0%
PLK3
  %Inh: 0%
PLK4
  %Inh: 35%
PRKCD
  %Inh: 0%
PRKCE
  %Inh: 0%
PRKCH
  %Inh: 0%
PRKCI
  %Inh: 28%
PRKCQ
  %Inh: 24%
PRKD1
  %Inh: 0%
PRKD2
  %Inh: 0%
PRKD3
  %Inh: 0%
PRKG1
  %Inh: 5%
PRKG2
  %Inh: 0%
PRKR
  %Inh: 4%
PRKX
  %Inh: 0%
PRP4
  %Inh: 38%
PYK2
  %Inh: 19%
QSK
  %Inh: 0%
RAF1
  %Inh: 82%
RET
  %Inh: 100%

## N#Cc1cccc(C(=O)NC2CCN(c3ccnc(Nc4ccc(F)cc4)n3)C2)c1 (stereo not shown) [GSK1379708]
PLK2
  %Inh: 0%
PLK3
  %Inh: 0%
PLK4
  %Inh: 0%
PRKCD
  %Inh: 0%
PRKCE
  %Inh: 0%
PRKCH
  %Inh: 0%
PRKCI
  %Inh: 23%
PRKCQ
  %Inh: 0%
PRKD1
  %Inh: 0%
PRKD2
  %Inh: 0%
PRKD3
  %Inh: 0%
PRKG1
  %Inh: 1%
PRKG2
  %Inh: 0%
PRKR
  %Inh: 0%
PRKX
  %Inh: 14%
PRP4
  %Inh: 29%
PYK2
  %Inh: 3%
QSK
  %Inh: 0%
RAF1
  %Inh: 2%
RET
  %Inh: 18%

## CN(c1ccccc1CNc1nc(Nc2ccc3c(c2)CC(=O)N3)ncc1C(F)(F)F)S(C)(=O)=O
PLK2
  %Inh: 80%
PLK3
  %Inh: 49%
PLK4
  %Inh: 61%
PRKCD
  %Inh: 73%
PRKCE
  %Inh: 58%
PRKCH
  %Inh: 0%
PRKCI
  %Inh: 0%
PRKCQ
  %Inh: 80%
PRKD1
  %Inh: 51%
PRKD2
  %Inh: 31%
PRKD3
  %Inh: 70%
PRKG1
  %Inh: 0%
PRKG2
  %Inh: 0%
PRKR
  %Inh: 0%
PRKX
  %Inh: 17%
PRP4
  %Inh: 0%
QSK
  %Inh: 0%
RAF1
  %Inh: 0%
RET
  %Inh: 87%

## Cn1ccc2ncnc(Oc3ccc(NC(=O)Nc4cccc(C(F)(F)F)c4)c(F)c3)c21
PLK2
  %Inh: 12%
PLK3
  %Inh: 33%
PLK4
  %Inh: 31%
PRKCD
  %Inh: 0%
PRKCE
  %Inh: 0%
PRKCH
  %Inh: 0%
PRKCI
  %Inh: 39%
PRKCQ
  %Inh: 0%
PRKD1
  %Inh: 0%
PRKD2
  %Inh: 3%
PRKD3
  %Inh: 0%
PRKG1
  %Inh: 18%
PRKG2
  %Inh: 17%
PRKR
  %Inh: 10%
PRKX
  %Inh: 0%
PRP4
  %Inh: 14%
PYK2
  %Inh: 11%
QSK
  %Inh: 0%
RAF1
  %Inh: 80%
RET
  %Inh: 100%
